proKLK7 act: activators of human kallikrein-7 zymogen; purified proKLK7, EDANS-DABCYL substrate fluorescence; 100% is mature enzyme control, 0% vehicle; hit rate 0.9% among 370,000; AID 652039; P49862; activation, % at 7 µM;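 active = activation above the mean of all tested compounds plus 3 SD, computed per campaign excluding outliers beyond control limits, cut at about 13% in these data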
Rin1-Abl PPI inh: blocks binding of human Rin1 to Abl; P00519+Q13671; TR-FRET Rin1/Abl binding, biochemical; inhibition, % at 7.35 µM; hit rate 0.4% among 360,000; AID 588664; in the data active = inhibition above about 5%, passing the limit was not always enough
Target sequence (P00519 whole entry, looked up): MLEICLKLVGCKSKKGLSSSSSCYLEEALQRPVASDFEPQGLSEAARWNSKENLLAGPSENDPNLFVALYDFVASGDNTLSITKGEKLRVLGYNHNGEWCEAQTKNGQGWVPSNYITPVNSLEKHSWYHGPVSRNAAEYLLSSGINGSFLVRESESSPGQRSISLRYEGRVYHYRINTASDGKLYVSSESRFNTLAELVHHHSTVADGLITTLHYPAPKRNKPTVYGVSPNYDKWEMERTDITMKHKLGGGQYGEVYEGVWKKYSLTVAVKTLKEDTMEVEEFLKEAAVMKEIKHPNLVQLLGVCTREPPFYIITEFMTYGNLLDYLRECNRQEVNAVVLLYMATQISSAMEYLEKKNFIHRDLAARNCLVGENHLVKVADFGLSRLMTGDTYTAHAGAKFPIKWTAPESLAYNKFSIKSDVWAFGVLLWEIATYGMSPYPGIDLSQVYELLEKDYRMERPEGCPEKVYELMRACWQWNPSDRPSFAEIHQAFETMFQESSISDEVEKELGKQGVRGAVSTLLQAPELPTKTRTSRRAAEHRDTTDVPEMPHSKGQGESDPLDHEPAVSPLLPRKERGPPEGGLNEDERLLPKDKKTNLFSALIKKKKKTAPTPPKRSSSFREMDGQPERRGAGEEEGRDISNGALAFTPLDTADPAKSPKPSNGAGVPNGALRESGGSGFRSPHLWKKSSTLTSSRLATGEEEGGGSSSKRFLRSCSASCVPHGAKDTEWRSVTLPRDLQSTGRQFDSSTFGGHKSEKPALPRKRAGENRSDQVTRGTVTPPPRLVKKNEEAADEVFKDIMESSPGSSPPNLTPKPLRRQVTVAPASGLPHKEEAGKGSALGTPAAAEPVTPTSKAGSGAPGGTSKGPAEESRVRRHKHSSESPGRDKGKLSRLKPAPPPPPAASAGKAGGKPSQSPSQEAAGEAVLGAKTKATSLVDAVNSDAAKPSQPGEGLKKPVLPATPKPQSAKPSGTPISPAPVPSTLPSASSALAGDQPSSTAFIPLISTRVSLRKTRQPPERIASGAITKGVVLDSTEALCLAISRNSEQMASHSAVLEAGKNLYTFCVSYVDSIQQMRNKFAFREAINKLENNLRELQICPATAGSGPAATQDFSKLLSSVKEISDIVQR
Target sequence (Q13671 whole entry, looked up): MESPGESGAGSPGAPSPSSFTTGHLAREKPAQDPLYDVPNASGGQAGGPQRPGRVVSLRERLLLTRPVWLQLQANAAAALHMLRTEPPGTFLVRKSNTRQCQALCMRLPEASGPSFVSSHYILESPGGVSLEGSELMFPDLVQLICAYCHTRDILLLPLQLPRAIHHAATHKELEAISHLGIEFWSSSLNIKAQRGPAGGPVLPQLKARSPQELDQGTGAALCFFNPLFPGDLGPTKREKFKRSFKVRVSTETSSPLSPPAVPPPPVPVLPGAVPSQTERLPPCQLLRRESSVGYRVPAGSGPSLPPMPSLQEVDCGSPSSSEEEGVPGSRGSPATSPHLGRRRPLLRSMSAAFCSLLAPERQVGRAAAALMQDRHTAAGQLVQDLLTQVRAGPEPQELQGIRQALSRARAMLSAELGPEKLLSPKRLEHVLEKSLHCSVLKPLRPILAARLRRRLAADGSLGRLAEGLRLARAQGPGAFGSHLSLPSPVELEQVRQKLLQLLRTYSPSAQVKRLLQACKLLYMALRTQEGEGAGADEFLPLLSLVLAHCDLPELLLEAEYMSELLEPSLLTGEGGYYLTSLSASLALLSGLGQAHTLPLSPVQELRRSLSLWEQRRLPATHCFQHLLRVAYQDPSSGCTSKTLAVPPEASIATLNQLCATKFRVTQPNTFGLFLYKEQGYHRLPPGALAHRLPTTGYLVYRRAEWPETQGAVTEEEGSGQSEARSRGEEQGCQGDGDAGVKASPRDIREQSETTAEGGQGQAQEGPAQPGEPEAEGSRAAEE
UHRF1 binding: UHRF1 methyl-DNA binding inhibition | UHRF1 binding to methylated oligo, TR-FRET | Q96T88 | hit rate 0.75% among 370,000 | inhibition, % at 4.4 µM; in the data active = inhibition above about 21%;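 also: UHRF1 SRA domain binding a hemimethylated CpG hairpin DNA probe; 0% = median of test compound wells and 100% = reference inhibitor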
MBD2 DNA inh: inhibitors of human MBD2 binding to methylated oligonucleotide; hit rate 0.31% among 370,000; TR-FRET; inhibition, % at 4.4 µM; in the data active = inhibition above about 13%
Neddylation inh: cullin neddylation inhibition; P61081+Q13564; TR-FRET cullin neddylation, biochemical; calls only at 25 µM; hit rate 0.58% among 360,000; in the data active = inhibition above about 36%
LEDGF integ inh: blocks HIV-1 LEDGF/p75-dependent DNA integration. TR-FRET IN-LEDGF/p75 DNA integration, Eu/Cy5. inhibition, % at 3.7 µM. hit rate 0.64% among 370,000. AID 743269;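 active = inhibition above the screen-wide mean plus 3 SD, cut at about 13% in these data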;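 also: signal is the Cy5 over europium emission ratio at 671 and 618 nm; 0% = plate median of compound wells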
proKLK7 act conf: proKLK7 activation, confirmation; purified proKLK7, EDANS-DABCYL substrate fluorescence; scaled: vehicle 0, mature enzyme 100; hit rate 68% among 3,200; activation, % at 7 µM; shares compounds with proKLK7 act;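 active = activation, as change over the incubation, above the mean of all tested compounds plus 3 SD, cut at about 13% in these data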
EDANS interfere: counter-screen for kallikrein-7 activators: EDANS-DABCYL optical interference; activation, % at 7 µM; AID 686952; EDANS-DABCYL substrate fluorescence interference, no enzyme, 4 h; solvent 0%, active enzyme control 100%; hit rate 80% among 3,200; shares compounds with proKLK7 act;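 active = activation above the all-compound mean plus 3 SD, ignoring values outside control-based bounds, cut at about 4.8% in these data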;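 also: value is the 4 h activation minus the activation read at time zero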
K7 EDANS ctr: counter-screen for kallikrein-7 activators: EDANS-DABCYL interference, dose response | shares compounds with proKLK7 act | EDANS-DABCYL peptide fluorescence interference, no enzyme | EC50, µM | hit rate 20% among 250;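 active = compounds that raise the fluorescence signal in this interference counterscreen, with EC50 at or below 10 µM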;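 also: intact quenched peptide substrate alone read at 355 nm excitation and 520 nm emission; signal is fluorescence gain from T0 to T4 after four hours at room temperature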
Active calls of the source: *; i = inactive; · = not tested or not shown. The list is not random: actives were taken first. Their share in the collection is about 3.1%.

SMILES | proKLK7 act | Rin1-Abl PPI inh | UHRF1 binding | MBD2 DNA inh | Neddylation inh | LEDGF integ inh | proKLK7 act conf | EDANS interfere | others
COCCCNC(=O)C[C@@H]1C[C@@]2(C(=O)OC)CC(C)(C)CC=C2N(Cc2ccccc2)C1=O | 0 | · | 0 | -1 | i | -1 | · | ·
CCOC(=O)CC(=O)CSc1nc2c(cc1C#N)CCCCC2 | 29* | -5 | -2 | 3 | · | 2 | 59* | 62*
Cc1ccc(Cc2c(-c3ccc(C)cc3)nc3c(Cl)cc(C(F)(F)F)cn23)cc1 | · | 4 | · | · | i | · | · | ·
O=C(O)c1cc2cccc(S(=O)(=O)N3CCCCC3)c2cc1O | 21* | 2 | 0 | -1 | · | -3 | 85* | 88*
O=C1N/C(=N/NC(=O)c2cccc3ccccc23)S/C1=C\c1ccccc1OCc1ccccc1 | -1 | 5 | -1 | -2 | · | 1 | · | ·
CCOC(=O)c1cc2c(=O)n3ccccc3nc2n(CC2CCCO2)c1=NC(=O)/C=C/c1ccccc1 (configuration not stated) | 92* | -8 | -1 | -4 | · | 3 | 16* | 1 | K7 EDANS ctr=>70
CC(C)[C@H](NC(=O)OCc1ccccc1)C(=O)OCC(=O)c1ccccc1 | 0 | 1 | 6 | -1 | i | -2 | · | ·
C[C@]12c3[nH]c4cc(-c5ccco5)ccc4c3CCN1C(=O)[C@@H](CC(=O)NCCc1ccccn1)C[C@@H]2C(=O)N1CCOCC1 | 113* | -2 | 1 | -5 | · | -3 | 52* | 68*
COC(=O)CSc1cc(SCC(=O)OC)c(C#N)c(SCC(=O)OC)c1 | 1 | 0 | 6 | 0 | i | 1 | · | ·
CC(=O)N1c2ccccc2C(=O)NCC1C(=O)NC(C)(C)C (configuration not stated) | 1 | · | -1 | 6 | · | 3 | · | ·
CC(C)OC(=O)CC(=O)CSc1nc2c(cc1C#N)CCCCC2 | 24* | -5 | -2 | -5 | · | 1 | 80* | 81*
O=C(c1cccnc1)N1CCC2CC1c1c(Cl)cccc12 (configuration not stated) | -1 | 3 | 18 | 6 | i | 2 | · | ·
CCc1ccc(-c2cc(C(=O)NN3CCOCC3)c3ccccc3n2)s1 | 49* | -7 | -3 | -7 | · | -4 | 79* | 68*
Cc1oc2c(CN3CCCCC3)c(O)ccc2c(=O)c1-c1ccc(Cl)cc1 | 38* | 0 | -1 | 7 | · | 4 | 28* | 34*
Cc1ccccc1NC(=O)C1CCCN1S(=O)(=O)c1cccnc1 (configuration not stated) | 0 | · | 1 | 2 | · | 4 | · | ·
O=C1CC(c2ccc(O)cc2)Oc2cc(O)cc(O)c21 (configuration not stated) | 0 | 2 | -1 | 0 | i | 4 | · | ·
COc1ccc2[nH]c(=O)cc(C(=O)O)c2c1 | 20* | 3 | 12 | 4 | · | 6 | 39* | 45*
COc1ccc(/C=C(\C#N)C(=O)NCc2ccccc2)cc1 | 38* | 1 | 1 | -1 | · | -2 | -187 | -241
O=C1C2C3C=CC(C2C(=O)N1c1nccs1)C1C(=O)N(c2nccs2)C(=O)C31 (configuration not stated) | 0 | 3 | -2 | 2 | i | -7 | · | ·
COCc1cc(N2CCNC[C@@H]2C)ccc1N1C[C@@H](C)O[C@@H](C)C1 | 1 | · | 3 | -1 | · | 3 | · | ·
COC(=O)c1ccc2c(C)c(C(C)(C)O)[nH]c2c1 | 28* | 0 | -2 | 5 | · | -5 | 67* | 63*
COCCNC(=O)CCn1nc(-c2ccc(C)cc2)ccc1=O | 0 | 4 | 12 | 7 | i | -3 | · | ·
O=C(CSc1nnnn1C1CCCCC1)Nc1ccc(F)cc1 | -1 | 2 | 0 | 4 | i | 3 | · | ·
C[C@H](CO)N1C[C@H](C)[C@@H](CN(C)Cc2ccc(C(=O)O)cc2)Oc2c(NC(=O)c3ccncc3)cccc2C1=O | 0 | 5 | 2 | 5 | i | -2 | · | ·
CCCOC(=O)c1ccc(NC(=O)CCOc2ccccc2)cc1 | 0 | 1 | -1 | -3 | i | 1 | · | ·
SMILES | proKLK7 act | Rin1-Abl PPI inh | UHRF1 binding | MBD2 DNA inh | Neddylation inh | LEDGF integ inh | proKLK7 act conf | EDANS interfere | others
COc1ccccc1CC(=O)Nc1ccc(NC(=O)c2cccs2)cc1 | 52* | -2 | -1 | -2 | i | -2 | 73* | 59* | K7 EDANS ctr=8.2*
O=C(c1ccc(=O)[nH]c1)N(Cc1cccs1)C1(C(=O)NC2CCCC2)CCCCC1 | -1 | -1 | -2 | -4 | i | -2 | · | ·
Cc1cccc(-n2nnc3c(=O)n(Cc4ccccn4)cnc32)c1 | 0 | -1 | -2 | -3 | i | 5 | · | ·
O=C(c1cccn2c(=O)c3cc(Cl)ccc3nc12)N1CCOCC1 | 52* | -3 | -1 | -2 | · | 2 | 65* | 73*
CCc1noc(C)c1C(=O)Nc1ccccc1C(C)(C)C | 0 | 0 | -2 | -1 | i | 0 | · | ·
C[C@H](O)[C@@H]1CN2CCc3c([nH]c4ccccc34)[C@@H]2C[C@@H]1N(C)C(=S)NCCc1ccccc1 | 39* | -6 | -11 | -5 | i | 1 | 4 | 3
CN(C)c1ccc(S(=O)(=O)N2CCC(Cc3ccccc3)CC2)cn1 | 0 | 3 | 8 | -5 | i | -2 | · | ·
COC(=O)c1cc(-c2ccc(C(C)=O)cc2)c(=O)n2c1CCC2 | 39* | · | -3 | 3 | · | 0 | 72* | 71*
COc1ccc(OC)c(NC(=O)C(=O)NNC(=O)c2cccs2)c1 | 0 | -5 | 11 | 3 | i | 1 | · | ·
O=C(O)CCCNC(=O)CC1S/C(=N/N=C/c2ccccc2O)NC1=O (configuration not stated) | 25* | -2 | -6 | -4 | i | 1 | 27* | 34*
Cc1cccc2c1-c1sc(C(=O)NCCCN3CCCC(C)C3)cc1CO2 (configuration not stated) | 48* | -10 | 0 | -1 | i | 1 | 62* | 70*
O=C(NCc1ccccc1F)C12CC3CC(CC(C3)C1)C2 | 0 | 0 | -4 | -4 | i | 1 | · | ·
CC[C@]12c3[nH]c4cc(-c5ccco5)ccc4c3CCN1C(=O)[C@@H](CC(=O)NCCCn1ccnc1)C[C@@H]2C(=O)N1CCN(C(=O)C2CC2)CC1 | 69* | -9 | -1 | 1 | · | -3 | 54* | 53*
